# Pf Dd2 growth: P. falciparum Dd2 growth inhibitors, primary screen, SYBR Green fluorescence, single dose replicates; activity change, % at 10 µM; 2.3% of 94,000 active; 72 h; active compounds read low; AID 1159554, 2015; in the data active means activity change below about -80%; inconclusive means no clear call, values can overlap the other calls
# T cruzi growth-1: T. cruzi intracellular proliferation inhibitors, primary screen, cell-based, beta-gal Tulahuen parasites, NIH3T3 host, luminescence; T. cruzi beta-gal in NIH3T3, GalScreen luminescence, 90 h; inhibition, % at 8.34 µM; 5.9% of 77,000 active; AID 624255, 2012;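 active means mean inhibition above about 93%, with at least 55% of replicates each passing it, limit read from the data, passing the limit was not always enough; inconclusive means only one of those two conditions holds; inactive means neither condition holds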
# C diff HTS: C. difficile growth inhibitors, primary screen, HTS. Clostridium difficile clinical isolate growth, OD600, 24 h; active compounds read low. AID 1259249, 2017. 0.25% of 86,000 active. growth activity, negative = inhibition, % at 16 µg/mL (by protocol);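 active means mean growth activity at or below -80% and every replicate also at or below -80%; inconclusive means mean at or below -80% but some replicate above -80%; inactive means mean growth activity above -80%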;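 further: 0% = DMSO wells and -100% = levofloxacin 16 µg/mL wells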
# T cruzi growth-2: T. cruzi intracellular proliferation inhibitors, confirmation, cell-based, NIH3T3 host, beta-gal parasite, luminescence, cherry-pick; shares compounds with T cruzi growth-1; T. cruzi beta-gal in NIH3T3, GalScreen luminescence, 90 h; inhibition, % at 8.35 µM; 72% of 5,600 active; AID 651739, 2012;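 active means mean replicate inhibition above about 95% and at least 55% of replicates individually reaching it, limit read from the data; inconclusive means only one of the two criteria is met; inactive means neither criterion is met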
# T cruzi growth-3: inhibitors of intracellular T. cruzi replication, confirmation, NIH3T3 host cells, beta-gal parasites, cherry-pick, set 2. shares compounds with T cruzi growth-1. T. cruzi beta-gal in NIH3T3, GalScreen luminescence, 90 h. inhibition, % at 2.09 µM. 21% of 5,600 active. AID 651740, 2012;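 active means mean inhibition above about 95%, with at least 55% of replicates also reaching it, limit read from the data; inconclusive means meets just one of the two conditions; inactive means meets neither condition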;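 further: plate controls were neutral control median for no effect and positive control median for full effect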
# 3T3 cytotox: cytotoxicity in mouse NIH/3T3 fibroblasts, confirmation, cytotoxicity control for T. cruzi proliferation inhibitor project, cell-based, cherry-pick, single point. shares compounds with T cruzi growth-1. NIH/3T3 viability, CellTiter-Glo ATP luminescence, 90 h. cytotoxicity (signal decrease), % at 8.35 µM. 14% of 5,600 active;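 active means mean signal decrease across replicates above about 35% based on untreated-well scatter, with enough replicates individually passing, limit read from the data; inconclusive means no rule stated though some were filed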;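 further: 0% = median of neutral control wells and 100% = median of positive control wells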
# 3T3 cytotox 2: NIH/3T3 fibroblast cytotoxicity, confirmation, cytotoxicity control, cell-based, cherry-pick, single point, set 2. shares compounds with T cruzi growth-1. NIH/3T3 viability, CellTiter-Glo ATP luminescence, 90 h. inhibition, % at 24.9 µM. 56% of 5,600 active. AID 651744, 2012;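 active means mean loss of cell viability signal at or above a set limit, and enough replicates individually reaching it; inconclusive means meets only the mean limit or only the replicate share; inactive means meets neither condition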;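 further: 0% = median of neutral control wells and 100% = median of positive control wells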
# * = called active by the depositor; ? = inconclusive; · = no result shown; ! = a repeat was not active. The list is not random: actives were taken first. Their share in the collection is about 6.8%.
SMILES,Pf Dd2 growth,T cruzi growth-1,C diff HTS,T cruzi growth-2,T cruzi growth-3,3T3 cytotox,3T3 cytotox 2
C[C@@H]1CN([C@@H](C)CO)S(=O)(=O)c2ccc(C3=CCCCC3)cc2O[C@H]1CN(C)S(=O)(=O)c1ccc(F)cc1,-78,121*,7,104*,92,29,31*
COc1ccc(NC(=O)N[C@H]2CC[C@H](CC(=O)NC3CCC3)O[C@H]2CO)cc1,-2,-27,·,·,·,·,·
C[C@@H]1CCCCO[C@@H](CN(C)S(=O)(=O)c2ccc(F)cc2)[C@H](C)CN([C@H](C)CO)C(=O)c2cc(NS(=O)(=O)c3cccs3)ccc2O1,-48,56,2,·,·,·,·
CCCN1C[C@@H](C)[C@@H](OC)CN(C)C(=O)c2cc(NC(=O)c3ccccc3F)ccc2OC[C@H]1C,-2,-8,·,·,·,·,·
C[C@H]1CN([C@@H](C)CO)C(=O)c2cc(C#Cc3ccccc3F)cnc2O[C@@H]1CN(C)S(=O)(=O)c1ccccc1,-73,128*,-12,110*,78,60*,47*
CCC(=O)N[C@H]1CC[C@@H](CC(=O)NCc2ccccc2OC)O[C@H]1CO,-4,-17,4,·,·,·,·
COc1ccc([Si](C)(C)[C@H]2[C@H](CCO)O[C@@]3(C(=O)N(Cc4ccccc4)c4ccc(N5CCC5=O)cc43)[C@@H]2C)cc1,·,·,4,·,·,·,·
COc1ccc(S(=O)(=O)N(C)C[C@H]2OCCCC[C@H](C)Oc3ccc(NS(=O)(=O)c4cccs4)cc3C(=O)N([C@@H](C)CO)C[C@@H]2C)cc1,-71,107*,5,112*,33,-8,-8
CO[C@H]1CN(C)C(=O)c2ccc(NC(C)=O)cc2OC[C@@H](C)N(C(=O)CC2CC2)C[C@H]1C,20,13,·,·,·,·,·
C[C@H]1CN([C@@H](C)CO)C(=O)c2cccc(NC(=O)c3ccncc3)c2O[C@@H]1CN(C)Cc1ccc(-c2ccccc2)cc1,-44,?,-38,85,89,17,47*
Cc1noc(C)c1NC(=O)Nc1cccc2c1O[C@H](CN(C)S(=O)(=O)c1ccc(F)cc1)[C@@H](C)CN([C@@H](C)CO)C2=O,13,70,-6,·,·,·,·
Cc1ccc(S(=O)(=O)N(C)C[C@H]2OCCCC[C@H](C)Oc3ccc(NC(=O)NC(C)C)cc3C(=O)N([C@@H](C)CO)C[C@H]2C)cc1,-63,10,-4,·,·,·,·
O=C(Nc1ccc(F)cc1)N1CCCCN2[C@H](C1)[C@H](c1ccc(-c3cccc(F)c3)cc1)[C@@H]2CO,-2,116*,43,109*,77,10,79*
C[C@@H]1CN([C@@H](C)CO)S(=O)(=O)c2ccc(-c3ccccc3F)cc2O[C@@H]1CN(C)S(C)(=O)=O,19,26,-5,·,·,·,·
C[C@@H]1CN([C@H](C)CO)C(=O)c2cc(NC(=O)Nc3ccc(F)cc3)ccc2O[C@@H](C)CCCCO[C@@H]1CN(C)Cc1ccc2c(c1)OCO2,?,88,24,·,·,·,·
CCCC#Cc1ccc([C@@H]2[C@@H](CO)N3CCCCN(S(=O)(=O)c4ccccc4C)C[C@H]23)cc1,-55,119*,43,105*,?,14,106*
CCC(=O)N1CC2(C1)CN(Cc1ccc(OC)cc1)[C@H](CO)c1[nH]c3cc(OC)ccc3c12,-64,·,-1,·,·,·,·
C[C@@H]1CN([C@H](C)CO)C(=O)Cc2cc(NC(=O)CCCCCC(=O)Nc3ccccc3N)ccc2O[C@H]1CN(C)S(=O)(=O)c1cccs1,-40,6,-17,·,·,·,·
COc1cc2c(cc1OC)[C@@]13ON=C(c4ccc(OCCO)cc4)[C@@H]1CCN3CC2,·,·,5,·,·,·,·
C[C@H](CO)N1C[C@H](C)[C@H](CN(C)S(=O)(=O)c2ccc(F)cc2)Oc2ncc(C#Cc3ccccc3)cc2C1=O,-67,106*,·,?,77,7,28*
C[C@@H]1CN([C@H](C)CO)C(=O)c2cc(NC(=O)Cc3cn(C)c4ccccc34)ccc2O[C@@H]1CN(C)Cc1ccc(Oc2ccccc2)cc1,-17,96*,3,101*,76,12,53*
C/C=C/c1ccc2c(c1)O[C@@H](CN(C)Cc1ccncc1)[C@H](C)CN([C@@H](C)CO)S2(=O)=O,-53,108*,4,108*,105*,32,57*
COc1ccc(NC(=O)Nc2cccc3c2O[C@@H](CN(C)Cc2ccc(Cl)c(Cl)c2)[C@H](C)CN([C@@H](C)CO)C3=O)cc1,-36,116*,5,99*,102*,14,53*
C[C@@H]1CN([C@@H](C)CO)C(=O)Cc2cc(NC(=O)Cc3ccccc3)ccc2O[C@H]1CN(C)Cc1ccc(C(F)(F)F)cc1,-29,94,13,·,·,·,·
C[C@H](CO)N1C[C@H](C)[C@H](CN(C)C)Oc2cc(-c3ccccc3F)ccc2S1(=O)=O,-6,?,4,19,9,6,50*
SMILES,Pf Dd2 growth,T cruzi growth-1,C diff HTS,T cruzi growth-2,T cruzi growth-3,3T3 cytotox,3T3 cytotox 2
Cc1ccc(S(=O)(=O)Nc2ccc3c(c2)C(=O)N([C@@H](C)CO)C[C@H](C)[C@@H](CN(C)S(=O)(=O)c2ccc(Cl)cc2)OCCCC[C@@H](C)O3)cc1,?,74,-1,·,·,·,·
C[C@@H]1CN([C@H](C)CO)C(=O)c2cc(NC(=O)Nc3cccc4ccccc34)ccc2O[C@@H](C)CCCCO[C@@H]1CN(C)C(=O)c1ccccc1,-69,25,1,·,·,·,·
Cc1ccc(S(=O)(=O)N(C)C[C@H]2Oc3ccc(NC(=O)Nc4ccc(F)cc4)cc3C(=O)N([C@H](C)CO)C[C@@H]2C)cc1,-61,22,-9,·,·,·,·
COc1ccc(C#Cc2ccc([C@@H]3[C@H]4CN(Cc5ccncc5)CCCCN4[C@H]3CO)cc2)cc1,-30,10,-4,·,·,·,·
C[C@H]1CN([C@@H](C)CO)C(=O)c2cccc(NC(=O)Nc3ccc(C(F)(F)F)cc3)c2O[C@@H]1CN(C)CC1CC1,14,3,8,·,·,·,·
COc1ccc(C#Cc2cnc3c(c2)C(=O)N([C@H](C)CO)C[C@H](C)[C@@H](CN(C)C(=O)Nc2cccc(OC)c2)O3)cc1,-43,110*!,4,96*,47,-4,29*
Cc1cccc(NC(=O)Nc2ccc3c(c2)C(=O)N(C)[C@H]2CC[C@H](CC(=O)O)O[C@H]2CO3)c1,10,-17,4,·,·,·,·
CC(=O)N(C)C[C@@H]1Oc2cc(C#Cc3ccccn3)ccc2S(=O)(=O)N([C@@H](C)CO)C[C@H]1C,16,102*,-1,91,81,-8,19
Cc1ccc(-c2ccc3c(c2)O[C@@H](CN(C)C)[C@@H](C)CN([C@H](C)CO)S3(=O)=O)cc1,11,10,0,·,·,·,·
COc1ccc(S(=O)(=O)N(C)C[C@@H]2OCCCC[C@H](C)Oc3ccc(NC(=O)C4CCCCC4)cc3C(=O)N([C@@H](C)CO)C[C@@H]2C)cc1,-68,65,0,·,·,·,·
CO[C@@H]1CN(C)C(=O)c2cc(NS(=O)(=O)CC(F)(F)F)ccc2OC[C@H](C)N(Cc2cccnc2)C[C@H]1C,45,·,·,·,·,·,·
